Data published in PubChem BioAssay (NCATS).
Records with an inconclusive call do not appear. Entries that show only a call come without a potency. The source made the active and inactive calls. Unless noted, calls come from the whole dose curve; as a rule, active = well fitted curve in the direction sought with a large enough effect; inconclusive = small, poorly fitted or top-dose-only effect, or another doubt; inactive = no such curve, though single readings can be large; an effect the other way counts as inactive or inconclusive.

Columns and labels:
[1] = target: Mitogen-activated protein kinase 10 (Mus musculus) (UniProt Q61831); experiment: JNK3 AlphaScreen Assay (AID 530; active = well fitted curve in either direction with a large enough effect, not every such curve was filed as active;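 note: kinase came from lysate of stimulated human HepG2 cells; signal reports phosphorylation of biotinylated GST-cJun 1-79 at Ser73 with 10 µM ATP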); conditions: JNK3 lysate, c-Jun phosphorylation; series mostly up to 57.1 µM
In short: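 Phosphorylation of biotinylated GST-cJun(1-79) at Ser73 is measured by AlphaScreen proximity luminescence. Enzyme is JNK3 in HepG2 lysates activated with interleukin-1beta and tumor necrosis factor alpha; ATP is 10 uM final.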

[2] = target: Cytochrome P450 3A4 (Homo sapiens) (UniProt P08684); experiment: qHTS Assay for Inhibitors and Substrates of Cytochrome P450 3A4 (AID 884); conditions: recombinant CYP3A4, Luciferin-PPXE luminescence; series mostly up to 57.1 µM; note: nearly all actives have a fitted effect of over 50% in size; note: potency is the fitted concentration of half-maximal effect
Cytochrome P450 3A4 (Homo sapiens), sequence (P08684 whole entry, looked up): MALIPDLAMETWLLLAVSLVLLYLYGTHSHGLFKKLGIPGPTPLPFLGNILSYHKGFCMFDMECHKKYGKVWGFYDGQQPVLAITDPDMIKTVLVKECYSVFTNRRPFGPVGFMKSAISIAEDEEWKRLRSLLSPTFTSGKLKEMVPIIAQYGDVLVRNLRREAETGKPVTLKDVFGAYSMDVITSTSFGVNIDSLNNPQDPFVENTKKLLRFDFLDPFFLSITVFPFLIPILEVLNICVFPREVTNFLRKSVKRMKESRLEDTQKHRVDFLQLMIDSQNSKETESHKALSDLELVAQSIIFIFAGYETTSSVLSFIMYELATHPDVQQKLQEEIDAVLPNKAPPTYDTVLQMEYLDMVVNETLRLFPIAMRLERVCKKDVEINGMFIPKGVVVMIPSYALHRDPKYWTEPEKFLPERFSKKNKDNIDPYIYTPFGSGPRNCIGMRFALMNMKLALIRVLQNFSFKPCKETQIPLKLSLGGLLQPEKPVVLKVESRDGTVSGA
In short: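 Luminescent readout of luciferin produced by CYP3A4 (20 nM) dealkylation of Luciferin-PPXE, 25 uM (its KM). NADPH-driven reaction ran 60 min at RT after 10 min compound preincubation; data scaled to 57 uM ketoconazole as 100% inhibition.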

[3] = target: Cytochrome P450 3A4 (Homo sapiens) (UniProt P08684); experiment: qHTS Assay for Activators of Cytochrome P450 3A4 (AID 885); conditions: recombinant CYP3A4, Luciferin-PPXE luminescence, 60 min; series mostly up to 57.1 µM; note: nearly all actives have a fitted effect of over 65% in size
In short: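 Human CYP3A4 dealkylates Luciferin-PPXE to luciferin, which luciferase detection converts to light. Substrate was at its KM (25uM), buffer 200mM KPO4, reaction 60 min at RT.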

Compound	outcome [1]	Potency [2]	Potency [3]
CCCCCCN(C(=O)CCCCCN1C(=O)NC(c2ccc(-c3ccccc3)cc2)C(C(=O)OCc2ccccc2)=C1C)C(C(=O)NCCCC)c1ccc(O)cc1 (stereo not given)	inactive	10 µM (active)	–
CC(=O)N1[C@H](Cc2ccccc2)C=C[C@]1(C)C(=O)O	inactive	inactive	–
CC(Cc1ccccc1)C(=O)N(C)Cc1ccccc1 (stereo not given)	inactive	inactive	–
CN1[C@H](Cc2ccccc2)C=C[C@]1(C)C(=O)NCC1CC1	inactive	inactive	–
COC(=O)N1[C@H](C)C=C[C@]1(Cc1ccccc1)C(=O)OC	inactive	inactive	–
COC(=O)N1[C@H](C)C=C[C@]1(Cc1ccccc1)C(=O)O	inactive	inactive	–
CC1=C(C(=O)OCc2ccccc2)C(c2cccc([N+](=O)[O-])c2)NC(=O)N1CCCCCC(=O)O (stereo not given)	inactive	inactive	–
COC(=O)N1[C@H](Cc2ccccc2)C=C[C@]1(C)C(=O)NCc1ccccn1	inactive	7.94 µM (active)	inactive
CNC(=O)[C@@]1(C)C=C[C@@H](Cc2ccccc2)N1C(C)=O	inactive	inactive	–
CCCn1c(C)nc2c(NCCO)nc(C)nc21	inactive	inactive	–
COC(=O)c1ccc(C(NC(=O)OCc2ccccc2)/C(=C/[C@@H](C)C(=O)NCc2cc(C)n(C)n2)c2cccnc2)cc1 (stereo not given in full)	inactive	inactive	–
CNC(=O)C1(C)C=CCN1C(=O)c1ccccc1 (stereo not given)	inactive	inactive	–
Cc1nc(NCCO)c2nc(-c3ccccc3)n(CCN(C)C)c2n1	inactive	inactive	–
COCCNC(=O)[C@@]1(Cc2ccccc2)C=C[C@@H](C)N1C(=O)OC	inactive	inactive	–
CCCCCCN(C(=O)CCCCCN1C(=O)NC(c2ccc(-c3ccccc3)cc2)C(C(=O)OCc2ccccc2)=C1C)C(C(=O)NCCCC)c1ccc(O)c(C(=O)OC)c1 (stereo not given)	inactive	10 µM (active)	inactive
CNC(=O)C1(CC(C)C)C=CCN1C(=O)c1ccccc1 (stereo not given)	inactive	inactive	–
COCCNC(=O)C1(C)C=CCN1C(C)=O (stereo not given)	inactive	inactive	–
CC(=O)N1C2(C=CC1(C)C(=O)NCc1ccc(C)o1)CCCCC2 (stereo not given)	inactive	inactive	–
CC(=O)N1C2(C=CC1(C)C(=O)NCc1cc(F)cc(C(F)(F)F)c1)CCCCC2 (stereo not given)	inactive	10 µM (active)	inactive
CC1(C(=O)O)C=CCN1C(=O)c1ccccc1 (stereo not given)	inactive	inactive	–
CC(=O)N1[C@H](C)C=C[C@]1(Cc1ccccc1)C(=O)NCCN1CCOCC1	inactive	12.6 µM (active)	inactive
CC(Cc1ccccc1)C(=O)N1CCN(C)CC1 (stereo not given)	inactive	inactive	–
CC(=O)N1CC=CC1(CC(C)C)C(=O)NCCc1c[nH]c2ccccc12 (stereo not given)	inactive	3.98 µM (active)	–
COC(=O)c1ccc(C(NC(=O)OCc2ccccc2)/C(=C/[C@@H](C)C(=O)N(C)Cc2ccccc2)c2cccnc2)cc1 (stereo not given in full)	inactive	2 µM (active)	inactive
CC(=O)N1[C@H](Cc2ccccc2)C=C[C@]1(C)C(=O)NCc1ccccn1	inactive	inactive	–
C[C@]1(C(=O)NCCCNc2ncc(C(F)(F)F)cc2Cl)C=C[C@@H](Cc2ccccc2)N1C(=O)c1ccccc1	inactive	3.16 µM (active)	–
C[C@@H]1C=C[C@](Cc2ccccc2)(C(=O)O)N1C(=O)c1ccccc1	inactive	inactive	–
COC(=O)CCCCCN1C(=O)NC(c2ccc(-c3ccccc3)cc2)C(C(=O)OCc2ccccc2)=C1C (stereo not given)	inactive	inactive	–
CNC(=O)C1(C)C=CCN1C(=O)OC (stereo not given)	inactive	inactive	–
COC(=O)N1[C@H](Cc2ccccc2)C=C[C@]1(C)C(=O)O	inactive	inactive	–
